# The campaign covered roughly 16,000 compounds. About 4,000 (25%) were called active. Roughly 26% stayed inconclusive and do not appear here. These entries were drawn from the full list. A number with no mark means an inactive call. Calls come from the whole dose curve; as a rule, active = well fitted curve in the direction sought with a large enough effect; inconclusive = small, poorly fitted or top-dose-only effect, or effect the other way; inactive = no such curve, though single readings can be large or run the other way.
# Molecular target: Cytochrome P450 2C9 (Homo sapiens) (UniProt P11712)
# Sequence (P11712 whole entry, looked up): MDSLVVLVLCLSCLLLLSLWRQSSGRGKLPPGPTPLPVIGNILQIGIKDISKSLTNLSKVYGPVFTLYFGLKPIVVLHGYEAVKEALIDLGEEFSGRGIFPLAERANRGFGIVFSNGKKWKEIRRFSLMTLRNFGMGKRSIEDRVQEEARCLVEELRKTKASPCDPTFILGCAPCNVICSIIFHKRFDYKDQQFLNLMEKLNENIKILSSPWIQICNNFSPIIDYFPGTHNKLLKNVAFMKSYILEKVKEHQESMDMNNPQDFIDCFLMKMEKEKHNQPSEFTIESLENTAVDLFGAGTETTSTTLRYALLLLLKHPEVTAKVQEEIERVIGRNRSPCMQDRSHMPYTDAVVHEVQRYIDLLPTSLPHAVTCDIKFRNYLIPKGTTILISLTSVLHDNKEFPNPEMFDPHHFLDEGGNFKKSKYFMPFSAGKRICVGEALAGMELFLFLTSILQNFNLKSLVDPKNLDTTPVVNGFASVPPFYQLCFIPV
# Assay: Cytochrome panel assay with activity outcomes
# Conditions: recombinant CYP, pro-luciferin dealkylation, luminescence, p450-cyp2c9; series mostly up to 57.1 µM; activity, negative = inhibition: at the top concentration
# % is set by controls: 0 for no effect and ±100 for the full control effect.
Structure (SMILES),"activity, negative = inhibition",AC50
CN(C)c1ccc(-c2cncnc2Nc2ccc(F)cc2)cc1,-2.26% [at 2.29 µM],–
O=C1c2ccccc2C(=O)N1CCCCN(C(=O)c1cccc([N+](=O)[O-])c1)c1ccc(Cl)cc1,–,7.08 µM (active)
CC(C)c1ccc2nc3sc(C(=O)N4CCc5ccccc5C4)c(N)c3cc2c1,–,4.47 µM (active)
NS(=O)(=O)c1ccc(NCc2nc3ccccc3[nH]2)cc1,7.25% [at 11.4 µM],–
O=C(NCCc1c[nH]c2ccccc12)[C@@H]1C[C@H]1[C@@H](NP(=O)(c1ccccc1)c1ccccc1)c1ccccc1,–,0.251 µM (active)
NC(=O)C1CCN(C(=O)OCc2ccccc2)CC1,-21.8%,–
Cc1ccnc(N)c1,28.1%,–
C[C@@H](C(=O)Nc1ccc2ccccc2c1)[C@@H]1C[C@@]1(C)[C@@H](NS(=O)(=O)c1ccc(-c2ccccc2)cc1)c1ccccc1,17.1%,–
COc1ccc(-c2nc3cnc(Oc4cccc(Cl)c4)nc3n(C[C@H]3CCCO3)c2=O)cc1,–,5.01 µM (active)
COCCNC(=O)CCCCCn1c(=S)[nH]c2ccccc2c1=O,18.2%,–
CC(C)(C)C(=O)NC(=C(Cl)Cl)P(=O)(O)O,-19.5%,–
CC(=O)/C(=N\N=C(N)N)c1ccccc1,11.7% [at 11.4 µM],–
O=C(CN1CCN(Cc2ccccc2)CC1)N1CCCc2c1c(=O)oc1ccc(O)cc21,–,20 µM (active)
CN1C[C@H](c2ccccc2)C(O)([C@]2(c3ccccc3)CN(C)C[C@@H](c3ccccc3)C2=O)[C@H](c2ccccc2)C1 (some centres not stated),5.9% [at 11.4 µM],–
COc1ccc(CNc2ncncc2-c2cccc(C#N)c2)c(OC)c1,-28.7% [at 2.29 µM],–
O=C(O)CNCCc1ccccc1,12.3% [at 11.4 µM],–
Cc1noc(C)c1-c1ccc2ncnc(NCCN3CCOCC3)c2c1,-1.53% [at 2.29 µM],–
Cc1cc(N)n(-c2ccccc2)n1,1.19%,–
COC(=O)C/C=C1\c2ccccc2[C@H](OC)[C@H]1C,15.8% [at 11.4 µM],–
CN(C)Cc1ccccc1-c1ccc2ncnc(NCc3ccccc3)c2c1,-7.5% [at 2.29 µM],–
COc1ccc(NC(=O)/C(=C\c2cc(OC)c(OC)cc2[N+](=O)[O-])NC(=O)c2ccccc2)cc1,–,7.94 µM (active)
Cn1c(=O)c2[nH]c(-c3ccc(S(=O)(=O)O)cc3)nc2n(C)c1=O,–,inactive
O=C(c1ccc(Cl)cc1)N1CCCC(c2ccccc2)=N1,–,10 µM (active)
Cc1n[nH]c(=S)n1/N=C/c1ccc(Br)o1,-10.7%,–

Structure (SMILES),"activity, negative = inhibition",AC50
CC(C)Cn1c(-c2nn(C)cc2Cl)n[nH]c1=S,-14.2%,–
Nc1ccc(-c2sc(N)nc2-c2ccccc2)cc1,–,28.2 µM (active)
CC(C)(C)c1ccc(C2CC2C(=O)N/N=C\c2cc3ccccc3nc2Cl)cc1 (configuration not stated),–,3.55 µM (active)
NCC(=O)Nc1ccc(Cl)cc1C(=O)c1ccc[nH]1,-20.4% [at 11.4 µM],–
C[N+](C)(N)Cc1csc(-c2ccc(Cl)cc2)n1,2.29% [at 11.4 µM],–
O=S(=O)(N/N=C\c1ccc2c(c1)OCO2)c1ccc(Cl)cc1,–,1.12 µM (active)
COc1cccc(OC)c1C(=O)NC(=S)N1CCN(c2ccc(C(F)(F)F)cc2[N+](=O)[O-])CC1,–,0.355 µM (active)
Cn1c(=O)c2[nH]c(-c3ccccc3)nc2n(C)c1=O,-14.3%,–
O=C(O)/C=C(/C(=O)O)[C@]12CCN3CC4=CCO[C@@H]5CC(=O)N[C@@H]1[C@H]5[C@H]4C[C@H]32,-2.53% [at 11.4 µM],–
CCCCNc1nc(-c2ccccc2)c(C(=O)OCC)cc1C#N,–,3.16 µM (active)
N#Cc1c(N2CCCCC2)nc(N)c2c(N)nc3c(c12)CC(c1ccccc1)O3 (configuration not stated),–,4.47 µM (active)
COCC(=O)N1CCC2(CC1)CN(C(=O)Nc1ccccc1)C2,–,1.58 µM (active)
CCCS(=O)(=O)N1CCCC(C(=O)NCCCOCC)C1 (configuration not stated),5.29%,–
N#C[C@H]1CN[C@H](N)N[C@@H]1N,-4.64% [at 11.4 µM],–
COc1ccc(COC(=O)N/N=C(\C)CC(=O)Nc2c(C)cc(C)cc2C)cc1,–,14.1 µM (active)
Cc1ccccc1OCC(=O)NC(=S)Nc1ccc(Br)c(C)n1,-24.6%,–
CCNc1ncc2nc(-c3ccccc3)c(=O)n(C3CC3)c2n1,-20.9%,–
O=C(Nc1ncc(Cc2cccc(Cl)c2)s1)c1cccs1,–,11.2 µM (active)
COc1ccccc1-c1nc(NCc2cccnc2)c2ccccc2n1,5.64% [at 2.29 µM],–
CCCCc1c2ccccc2nc2[nH]c3ccccc3c12,-11.5%,–
CCOC(=O)[C@]1(CC(=O)O)CCCC1=O,-6.54% [at 11.4 µM],–
COc1cccc(Cn2c(NCc3cccnc3)nc3c2c(=O)n(C)c(=O)n3C)c1,–,6.31 µM (active)
O=C(O)[C@@H](O)Cc1ccccn1,-2.15% [at 11.4 µM],–

# Source: PubChem BioAssay AID1851 (National Center for Advancing Translational Sciences (NCATS), 2009)
